Abeta rescue: qHTS for compounds that reverse cellular toxicity of Amyloid beta (A-beta) peptide in yeast: Primary Screen; yeast expressing A-beta42, growth rescue, OD600, 48 h; response scale: 0% DMSO, 100% iron-clioquinol control; Potency, µM (top dose mostly 46.1 µM), actives largely listed as activators; actives 0.063% (n = 410,000); note: nearly all actives have a fitted effect of over 55% in size
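Yeast A-beta toxicity model in growth medium with pinned compounds, 48 h at 30 C; growth read as absorbance at 600 nm. Normalized to FeCl3/clioquinol equimolar mix (positive) and DMSO (negative).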
aSyn rescue: qHTS of alpha-syn Inhibitors. Potency, µM (top dose mostly 46.1 µM), hits mostly activators. actives 0.14% (n = 370,000). Yeast expressing alpha-synuclein, growth rescue, BacTiter-Glo, 24 h. AID 652106, 2013; note: nearly all actives have a fitted effect of over 65% in size
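Readout is rescue of growth in alpha-synuclein-expressing yeast, so inhibitors of toxicity appear as activators. Growth after 24 hr at 30 deg C in galactose medium is quantified by luminescence.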
FUS suppressor: qHTS for Suppressors of FUS Proteinopathy: Primary screen using FUS-linked yeast assay; actives 0.24% (n = 390,000); AID 1347120, 2019; Potency, µM (doses to about 76.6 µM), actives largely listed as activators; S. cerevisiae FUS-expressing, growth rescue, OD600, 24 h; note: nearly all actives have a fitted effect of over 55% in size
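Steps: raffinose overnight preculture; dilution to OD 0.005 in 2% galactose minimal medium; compound addition (concentration series); 24hr at 30C, 99% humidity; absorbance read at 600 nm.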
TDP-43 yeast inh: qHTS of TDP-43 Inhibitors; actives 1.8% (n = 410,000); TDP-43 expressing yeast growth rescue, BacTiter-Glo, 24 h; Potency, µM (doses to about 46.1 µM), usual class: activators; note: nearly all actives have a fitted effect of over 50% in size
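Yeast expressing TDP-43 (pregrown in raffinose, seeded at OD600=0.02 in galactose medium) exposed to compounds 24 hr at 30 deg C. Growth read by BacTiter-Glo luminescence; rescue of toxicity appears as increased signal.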
Numbers stand for hits; 0 = inactive; ? = inconclusive; - = no result shown; [ ] = another dose, or the depositor's remark. Only some compounds are listed: those with a hit (about 2.1% of all), similar ones and a draw of the others. Calls come from the whole dose curve; as a rule, active = well fitted curve in the direction sought with a large enough effect; inconclusive = small, poorly fitted or top-dose-only effect, or another doubt; inactive = no such curve, though single readings can be large; an effect the other way counts as inactive or inconclusive.

SMILES	Abeta rescue	aSyn rescue	FUS suppressor	TDP-43 yeast inh
Cc1nc2cc(Oc3nc(NCCN(C)C)nc4ccsc34)ccc2s1	0	0	0	0
C[C@@H]1COc2cc(N3CCSCC3)ccc2S(=O)(=O)N1C	-	-	0	-
COc1ccccc1N1CCN(C2CC(=O)N(c3cccc(Br)c3)C2=O)CC1 (stereo unspecified)	0	0	0	0
COCCCNC(=O)C1CCCN(C(=O)c2cnn(-c3ccc(F)cc3)c2-n2cccc2)C1 (stereo unspecified)	0	?	0	0
O=C(Nc1ccccc1)O/N=C/c1ccc(F)cc1	0	0	0	10µM
COc1ccc(NS(=O)(=O)c2ccc3oc4ccccc4c3c2)cn1	0	22µM	0	?
CCOc1ccccc1C(=O)N(Cc1cccs1)c1ccc(Cl)cc1	0	-	0	22µM
COc1ccc(OCCCn2c(=O)oc3ccc(C)cc32)cc1	0	-	0	?
N#C/C(=C\c1ccncc1)c1nc2ccccc2o1	0	0	0	0
O=C(Nc1nc2n(n1)C(c1ccccc1)C=C(c1ccccc1)N2)c1ccccc1 (stereo unspecified)	0	-	?	?
Cn1c(CO)c(-c2ccccc2)c2cc([N+](=O)[O-])ccc21	0	0	0	14.1µM
COC(=O)c1ccc(N2C(=O)CC(N(C)Cc3ccccc3)C2=O)cc1 (stereo unspecified)	0	0	0	7.1µM
Oc1ccccc1/C=N/Nc1nccnc1Cl	?	14.1µM	0	?
CCCC(=O)c1ccc(N2CCN(C(=O)c3ccccc3)CC2)c(F)c1	0	0	?	?
COC(=O)[C@]12C[C@H](CC(=O)N3CCCC3)C(=O)N(Cc3ccco3)C1=C[C@H](C(C)(C)C)O[C@@H]2C	-	-	0	-
Cc1c(C(=O)Nc2ccc(F)cc2F)oc2ccc3c(c12)C(=O)CC(C)(C)O3	0	-	0	?
CCOc1cccc(=O)c2c(C)n(C)c(C)c12	0	0	?	0
Cc1ccc(SCc2nc(-c3cccnc3)no2)cc1	0	0	0	18µM
CC(=O)OCc1c(-c2ccccc2)c2cc([N+](=O)[O-])ccc2n1C	0	0	0	0
COC(=O)c1ccc(COC(=O)CCS(=O)(=O)c2ccc(C)cc2)cc1	0	0	0	0
Cc1nnc(Sc2nc3ccccc3o2)c2ccccc12	0	?	0	14µM
CC(C)(C)c1ccc(C(=O)NCCc2csc3nc(-c4ccccc4F)nn23)cc1	0	-	?	35µM
COc1ccccc1-c1cccc([C@@H]2C[C@H]3[C@H](CON3C)CN2C(=O)CCc2ccccc2)c1	0	0	0	28µM
Cc1cc(C)cc(Cn2c3ccc(NC(=S)NC4CCCCC4)cc3c(=O)n2C)c1	0	0	28µM	0
C=CCNc1ccc(C(=O)O)cc1	0	0	0	14.1µM
SMILES	Abeta rescue	aSyn rescue	FUS suppressor	TDP-43 yeast inh
COc1cccc(-c2nc(C(=O)NCC3CCCO3)cc3c2[nH]c2ccccc23)c1 (stereo unspecified)	0	?	0	20µM
Cc1ccc(NC(=O)c2ccccc2F)cc1S(=O)(=O)N1CCCCCC1	0	0	0	20µM
COc1nc(OC)nc(N2CCC(C(=O)NCc3cccc(OC)c3OC)CC2)n1	-	-	0	-
CC1(C(=O)Nc2cccc3ccccc23)CCN1C(=O)Cc1ccc(Cl)cc1Cl (stereo unspecified)	0	?	?	35µM
Fc1ccc(C2Nc3cccc4cccc(c34)N2)cc1	0	0	0	0
CCOC(=O)N1C(=O)[C@@](c2ccc(Cl)cc2)(C(C)C)N1C(=O)OCC	0	0	0	20µM
CCN(CC)c1ccc(-c2nn3c(-c4ccc(C(C)(C)C)cc4)nnc3s2)cc1	-	-	0	-
O=C(Nc1nc2ncccn2c1-c1ccccc1)c1ccc(F)cc1	-	-	0	-
COc1ccc(OC)c(-c2cc(C(=O)N3CCN(c4ccccc4)CC3)no2)c1	0	0	?	22.4µM
COc1ccc(-c2c(C)nn3c(C)cc(C)nc23)cc1	0	0	0	14µM
C=C1CC(COc2cc(=O)oc3ccccc23)(c2ccccc2)OC1=O (stereo unspecified)	0	0	-	0
O=C(O)c1ccccc1C(=O)OC1CCCC2CCCC21 (stereo unspecified)	0	0	-	22.4µM
COc1ccc(NC(=O)c2cc3ccccc3o2)cc1OC	0	0	0	13µM
O=C1COc2ccccc2N1Cc1c(F)cccc1Cl	0	0	0	11µM
Cc1cccc(Nc2nc3ccccc3s2)c1C	?	0	0	11.2µM
C/C(=N/NC(N)=S)c1cc2ccc(O)cc2oc1=O	11µM	0	0	0

Screens as filed in PubChem.
